# Assay outcomes as filed in PubChem.
# Only some compounds are listed: those with a hit (about 3.1% of all), similar ones and a draw of the others.
# KCC2 mod: KCC2 cotransporter modulators, thallium flux, primary screen, cell-based, HEK293 KCC2, FluoZin-2 fluorescence, MLSMR; AID 1456, 2008; KCC2 cells, thallium flux FluoZin-2 fluorescence; 190,000 tested, 2.2% active; Solute carrier family 12 member 5 (Homo sapiens), Q9H2X9; B-score of Tl+ flux slope (higher = more flux/activation; lower = inhibition) at 10 µM;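 active = thallium flux slope and its plate-corrected score both differing from the plate sample mean at a set confidence after two filtering rounds, in either direction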;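 note: slope of fluorescence scaled to starting intensity during 10 to 20 s after thallium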
# EP2 mod: EP2 receptor modulators, cAMP readout, primary screen, cell-based, HTRF cAMP, PGE2 stimulation. EP2-expressing cells, cAMP HTRF FRET, PGE2 co-stimulation. induction, % at 25 µM. 260,000 tested, 0.83% active;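 active = compounds whose cAMP rise, as percent of the full-agonist control response, exceeds 60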;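 note: rat C6 glioma line stably carrying human EP2 under a CMV promoter; the protocol text gives 20 µM as final concentration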
# EP2 antag: human EP2 receptor antagonists, primary screen, TR-FRET cAMP, C6 glioma cells. Prostaglandin E2 receptor EP2 subtype (Homo sapiens), P43116. C6 glioma cells expressing human EP2; cells stimulated with saturating PGE2. inhibition, % at 25 µM. 260,000 tested, 0.52% active. AID 1422, 2008;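 active = percent inhibition above 40 after rounding to a whole number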;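 note: rat C6 glioma host cells with rolipram phosphodiesterase inhibitor present; the protocol text gives 20 µM as final concentration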
# S1P3 antag-1: S1P3 receptor antagonists, primary screen, cell-based; 170,000 tested, 0.27% active; Sphingosine 1-phosphate receptor 3 (Homo sapiens), Q99500; inhibition, % at 4.98 µM; CHO S1P3 NFAT-BLA reporter, FRET fluorescence, antagonist mode;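 active = inhibition above the plate cutoff, the mean inhibition of test wells on that plate plus 3 SD, cut at about 28% in these data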;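 note: cells challenged with S1P at its EC80 of 0.8 µM; blue over green emission ratio from cleaved BLA substrate after 4 h stimulation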
# S1P3 antag-2: S1P3 receptor antagonists, retest, confirmation, cell-based; shares compounds with S1P3 antag-1; CHO S1P3 NFAT-BLA reporter, FRET, antagonist mode; inhibition, % at 4.98 µM; 240 tested, 30% active; AID 1429, 2008;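 active = inhibition above the hit threshold that was computed for the earlier primary screen, cut at about 30% in these data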
# Hits are given with their value; - = inactive; . = not tested or not shown.
SMILES,KCC2 mod,EP2 mod,EP2 antag,S1P3 antag-1,others
NC1=NC(=O)C(CC(=O)Nc2ccc(-c3ccc(Cl)cc3)cc2)S1 (configuration not stated),.,-,-,.,
COC(=O)Cn1cc(CN2CCc3nc(N4CCC(C)CC4)[nH]c(=O)c3C2)c2ccccc21,.,-,-,.,
Cc1cc(-c2cncnc2C2CCN(CC(=O)N3CCCCC3)CC2)on1,.,-,.,.,
COC(=O)C1=NN(c2ccc(C)cc2)C2(S1)SC(C(C)=O)=C(C)N2c1ccccc1 (configuration not stated),-,63.1,-,.,
CCCCCCCCn1ccc(=N)cc1,-,-,-,34.6,S1P3 antag-2=-
Cc1ccccc1Nc1c(-c2cccnc2)nc2ccccn12,-,-,-,-,
COc1ccc(CN(Cc2cn(C)nc2C)CC2CCCO2)cc1OC (configuration not stated),.,-,-,.,
CC(C)=CCc1c(O)cc2oc3c(CC=C(C)C)c(O)c(O)c(CC=C(C)C)c3c(=O)c2c1O,-,-,-,.,
Cc1cc(C)c2cc(C(c3nnnn3C3CCCCC3)N3CCCc4ccccc43)c(=O)[nH]c2c1 (configuration not stated),.,71.4,-,.,
COCCCNC(=O)c1sc2ccccc2c1Cl,.,-,-,.,
O=C(CN1C(=O)c2cccc3cccc1c23)Nc1ccc2c(c1)OCCO2,.,-,-,.,
Cc1c(C(=O)N2CCC(C(=O)c3cccnc3)CC2)oc2ccccc12,.,-,.,.,
CCCc1nc2ccccc2c(C(=O)OC(C)C(=O)NCc2ccc3c(c2)OCO3)c1CC (configuration not stated),-,-,-,30.7,S1P3 antag-2=-
O=C(Nc1nc(-c2ccc(Cl)s2)cs1)c1cccs1,-,-,-,-,
CC(C)=Cc1oc2ccc([N+](=O)[O-])cc2c1N1CCOCC1,-,64.0,-,-,
O=C(O)COCC(=O)NC1CC2(CCCCC2)Oc2ccccc21 (configuration not stated),.,-,-,.,
Cc1nc(C/C(=N\Nc2ccccc2)c2ccc(O)cc2O)cs1,-,64.3,-,-,
CN1CCN(CCCNC(=O)c2ccc(/C=C3\Sc4ccccc4N(Cc4ccccc4F)C3=O)cc2)CC1,-,-,88.0,-,
Cc1cc2cc3c(cc2n2c(SCC(=O)Nc4sc5c(c4C#N)CCCC5)nnc12)OCCO3,.,-,-,.,
O=C(Nc1cccc(-c2cn3ccccc3n2)c1)c1cccc(Cl)c1,.,-,61.1,.,
Cc1ccc(C(=O)O)cc1NC(=S)NC(=O)c1ccc(-c2ccc(Cl)cc2)o1,-,89.0,-,-,
C=CCN1C(=O)C(CC(=O)Nc2ccc(OCCC)cc2)N(CCCN2CCN(Cc3ccccc3)CC2)C1=S (configuration not stated),-,-,-,38.4,S1P3 antag-2=-
COc1cccc(OC)c1C(=O)Nc1ccc(N2CCN(C(=O)C(C)C)CC2)cc1,.,-,-,.,
C=CCn1c(=S)[nH]c2scc(-c3cccs3)c2c1=O,89,-,63,-,
O=C(NC(=S)Nc1ccc(N2CCCCC2)c(Cl)c1)c1cccs1,32.1,.,-,.,
SMILES,KCC2 mod,EP2 mod,EP2 antag,S1P3 antag-1,others
O=C(NC(=S)NNC(=O)c1ccc(Cl)cc1Cl)c1cccnc1,-,-,-,-,
COc1ccc(N2C(=O)c3ccccc3C2=O)cc1,-,-,-,-,
Cc1nc2ccc(NC(=O)c3cc(S(=O)(=O)N(C)c4ccccc4)ccc3Cl)cc2s1,-,-,-,30.5,S1P3 antag-2=-
O=C(CSc1nc2ccccc2c(=O)n1Cc1ccco1)OCc1ccccc1,.,-,-,.,
O=C(NC(=S)N1CCCCCC1)c1ccc(Cl)cc1Cl,88.2,-,-,-,
Fc1cccc(C2(NCc3cnc(N4CCOCC4)nc3)CC2)c1,.,-,-,.,
Cc1csc(NC(=O)CSc2nnc(-c3cccnc3)n2-c2ccc(Cl)cc2)n1,.,-,-,.,
CC1CN(S(=O)(=O)c2ccc(C(=O)Nc3nnc(-c4ccc5c(c4)CCCC5)o3)cc2)CC(C)O1 (configuration not stated),7.91,-,-,84.3,
CCOC(=O)c1c(-c2ccccc2)csc1NC(=S)NC,36,-,-,-,
CCN(CC)C(=O)c1sc(NC(=O)c2ccoc2C)c(C(=O)OC)c1C,8.42,-,-,-,
O=C(N/N=C/c1cccc(O)c1)c1cc(-c2ccc3c(c2)OCO3)n[nH]1,-,-,64.2,-,
CCOC(=O)c1c(C2COc3ccccc3O2)csc1NC(=O)c1ccccc1 (configuration not stated),.,-,-,.,
COc1ccc(-c2cc(-c3cccs3)nc3sc(C#N)c(N)c23)cc1,-,-,-,-,
CC(CCc1ccccc1)NC(=O)CN1CCC2(CC1)NC(=O)c1ccccc1O2 (configuration not stated),.,-,-,.,
O=C(/C=C/c1ccco1)Nc1scc(-c2ccccc2)c1C(=O)O,.,-,-,-,
CN1CCN(/N=C/c2ccc(-c3ccc([N+](=O)[O-])cc3Cl)o2)CC1,-,-,-,54.1,S1P3 antag-2=-
CC1=[N+](C)c2c(ccc3cccnc23)C1(C)C,-,-,-,29.1,S1P3 antag-2=-
COc1ccc(S(=O)(=O)N2CCN(Cc3ccccc3)CC2)cc1C,.,-,-,.,
Cc1ccccc1NC(=O)/C=C/c1ccc([N+](=O)[O-])s1,-,-,-,35.7,S1P3 antag-2=42.1
COC(=O)C1=C(N)Oc2cc(N(C)C)ccc2C1c1ccccc1OC (configuration not stated),.,-,-,59.7,
COc1ccc(CCNC(=O)c2ccc(-c3ccccc3Cl)o2)cc1OC,.,-,62.3,.,
c1coc(C2OCC3(CO2)COC(c2ccco2)OC3)c1 (configuration not stated),-,-,54.2,-,
O=C(Nc1cccc(-c2cn3ccccc3n2)c1)c1cnccn1,-,-,-,.,
CC1Cc2ccccc2N1C(=O)CCSc1nc(-c2ccc3c(c2)OCO3)cc(C(F)(F)F)n1 (configuration not stated),.,-,-,.,
CC(C)OC(=O)c1c2nc3ccccc3nc2n2c1[nH]c(=O)c1ccccc12,125,-,.,.,
SMILES,KCC2 mod,EP2 mod,EP2 antag,S1P3 antag-1,others
N#CC1(Cc2ccc(Cl)cc2)c2ccccc2C=CN1C(=O)c1ccccc1 (configuration not stated),-,63.4,-,.,
CC(=O)Nc1ccc2nc(NC(=O)c3ccc(OC(C)C)cc3)sc2c1,.,-,-,.,
Cn1c(SCC(=O)c2cc3ccccc3o2)nnc1-c1ccccc1,-7.24,-,-,-,
c1ccc(CCN(Cc2ccccc2)Cc2nc(C3CC3)no2)cc1,-,61.9,-,-,
O=C1S/C(=C\c2ccc(O)c([N+](=O)[O-])c2)C(=O)N1c1ccccc1Cl,-3.5,-,-,-,
CC(CC(=O)N1CCN(c2ccc(C(F)(F)F)cn2)CC1)n1ccnc1 (configuration not stated),-,-,-,36.3,S1P3 antag-2=-
CCOc1ccc(NC(=O)CSc2nncn2N)cc1,.,-,-,.,
